# Active and inactive are the calls of the source. How the source made its calls: active means hit-call score of the fitted dose curve at least 0.9, where 1 is the maximum; inactive means score below 0.9.
# Target: Voltage-dependent L-type calcium channel subunit alpha-1C (Rattus norvegicus) (UniProt P22002)
# Assay: ERF_FR_IC_rCACNA1C_Dihydropyridine: Eurofins (ERF) Calcium Ion Channel Binding (Dihydropyridine Site) LeadHunter Assay for rat Cav1.2 (L-type), conducted at France lab site
# Method: ERF_FR_IC_rCACNA1C_Dihydropyridine is a biochemical, single-readout assay that uses extracted gene-proteins in a cell-free assay. Measurements were taken 1.5 hour after chemical dosing in a 96-well plate. See Cav1.2 (L-type) Rat Calcium Ion Channel Binding (Dihydropyridine Site) Assay, Cerep.ERF_FR_IC_rCACNA1C_Dihydropyridine is an assay component calculated from the ERF_FR_IC_rCACNA1C_Dihydropyridine assay. It is designed to measure radioligand binding using a type of binding reporter as detected by scintillation counting with radiometry technology.Data from the assay component ERF_FR_IC_rCACNA1C_Dihydropyridine was analyzed at the assay endpoint, ERF_FR_IC_rCACNA1C_Dihydropyridine, in the positive analysis fitting direction relative to DMSO as the negative control and baseline of activity. Using a type of binding reporter, loss-of-signal activity can be used to understand changes in binding as they relate to gene CACNA1C. To generalize the intended target to other relatable targets, this assay endpoint is annotated to the ion channel intended target family, where the subfamily is voltage gated (Calcium).
# Rat brain cells are incubated for 90 minutes at room temprature with [3H]nitrendipine (0.25 nM) ligand and Nitrendipine as control inhibitor. Test Sample Requirements: Minimum for 1) Screen: 60 ul of 10 mM stock -OR- 1 mg (pre-weighed) for 10 uM final testing. […]
# Voltage-dependent L-type calcium channel subunit alpha-1C (Rattus norvegicus), sequence (P22002 whole entry, looked up): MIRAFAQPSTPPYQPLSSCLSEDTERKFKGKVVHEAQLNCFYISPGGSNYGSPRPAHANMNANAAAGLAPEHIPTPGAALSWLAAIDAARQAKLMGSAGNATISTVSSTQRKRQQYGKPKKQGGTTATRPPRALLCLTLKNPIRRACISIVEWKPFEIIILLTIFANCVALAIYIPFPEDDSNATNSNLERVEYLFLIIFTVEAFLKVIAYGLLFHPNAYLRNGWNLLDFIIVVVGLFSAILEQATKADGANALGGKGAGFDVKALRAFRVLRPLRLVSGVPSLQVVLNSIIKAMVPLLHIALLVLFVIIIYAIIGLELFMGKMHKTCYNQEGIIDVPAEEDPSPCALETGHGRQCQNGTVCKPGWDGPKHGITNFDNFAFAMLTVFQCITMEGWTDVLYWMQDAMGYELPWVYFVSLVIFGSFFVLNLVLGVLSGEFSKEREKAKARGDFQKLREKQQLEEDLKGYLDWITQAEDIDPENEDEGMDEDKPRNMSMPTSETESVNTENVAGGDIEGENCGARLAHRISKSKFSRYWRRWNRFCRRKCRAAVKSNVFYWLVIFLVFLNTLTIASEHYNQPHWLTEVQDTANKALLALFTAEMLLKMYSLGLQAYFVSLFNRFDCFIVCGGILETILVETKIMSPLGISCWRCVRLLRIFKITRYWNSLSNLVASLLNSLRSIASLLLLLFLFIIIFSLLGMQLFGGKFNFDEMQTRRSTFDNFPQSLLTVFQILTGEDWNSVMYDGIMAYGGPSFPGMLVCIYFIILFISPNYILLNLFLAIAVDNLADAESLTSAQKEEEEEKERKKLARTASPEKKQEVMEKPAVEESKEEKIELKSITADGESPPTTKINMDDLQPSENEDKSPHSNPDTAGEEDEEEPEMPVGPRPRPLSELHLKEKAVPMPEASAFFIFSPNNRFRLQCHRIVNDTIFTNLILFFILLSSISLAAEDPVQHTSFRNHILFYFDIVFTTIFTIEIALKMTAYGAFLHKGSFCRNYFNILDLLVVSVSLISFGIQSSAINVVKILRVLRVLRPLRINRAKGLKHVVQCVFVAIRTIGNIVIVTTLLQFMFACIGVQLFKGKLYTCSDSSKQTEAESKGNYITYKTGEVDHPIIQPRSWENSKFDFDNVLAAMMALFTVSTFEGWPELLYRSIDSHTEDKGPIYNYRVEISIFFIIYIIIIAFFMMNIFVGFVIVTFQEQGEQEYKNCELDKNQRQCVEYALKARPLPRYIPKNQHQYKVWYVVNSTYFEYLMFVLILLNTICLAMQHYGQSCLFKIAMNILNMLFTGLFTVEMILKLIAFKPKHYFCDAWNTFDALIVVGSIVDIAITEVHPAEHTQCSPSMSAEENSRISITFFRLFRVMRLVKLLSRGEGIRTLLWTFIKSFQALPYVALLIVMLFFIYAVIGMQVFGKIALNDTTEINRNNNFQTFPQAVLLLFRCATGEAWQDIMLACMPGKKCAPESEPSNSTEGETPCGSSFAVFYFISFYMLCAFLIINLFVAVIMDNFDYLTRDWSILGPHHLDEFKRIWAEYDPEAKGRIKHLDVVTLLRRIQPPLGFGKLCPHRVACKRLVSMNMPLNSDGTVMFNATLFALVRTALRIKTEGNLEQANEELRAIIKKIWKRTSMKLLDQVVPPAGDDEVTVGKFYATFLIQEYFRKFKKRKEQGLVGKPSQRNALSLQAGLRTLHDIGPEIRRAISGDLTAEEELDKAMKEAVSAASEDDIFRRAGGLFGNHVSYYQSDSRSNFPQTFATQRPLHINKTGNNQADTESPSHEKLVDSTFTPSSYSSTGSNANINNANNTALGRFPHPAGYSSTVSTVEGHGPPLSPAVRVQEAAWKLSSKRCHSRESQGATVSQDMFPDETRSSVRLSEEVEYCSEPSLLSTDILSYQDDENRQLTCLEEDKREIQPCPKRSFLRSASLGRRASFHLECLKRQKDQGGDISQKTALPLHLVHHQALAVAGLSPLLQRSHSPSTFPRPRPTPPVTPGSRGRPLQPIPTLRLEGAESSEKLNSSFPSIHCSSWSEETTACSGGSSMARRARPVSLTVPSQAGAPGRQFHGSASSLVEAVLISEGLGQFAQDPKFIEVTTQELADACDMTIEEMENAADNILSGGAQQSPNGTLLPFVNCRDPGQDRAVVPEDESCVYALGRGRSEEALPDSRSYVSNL
structure (smiles),measurement,value
COc1cc(CCC(=O)CC(=O)CCc2ccc(O)c(OC)c2)ccc1O,AC50,3.16 µM (active)
